The values below come from PubChem BioAssay (Tox21).

Inconclusive results are not listed. Entries that show only a call come without a potency. Values without a mark were called inactive. Activity calls are given as the source filed them. The call rests on the fitted dose curve; in most records, active means well fitted cell-killing curve with a large enough effect in the repeat runs; inconclusive means weak or mixed curves, or effect the other way; inactive means flat fitted curve, though single readings scatter.
Potency means the concentration at half of the fitted maximal effect.

The experiment in a line: qHTS assay to identify small molecule agonists of the constitutive androstane receptor (CAR) signaling pathway - cell viability counter screen (AID 1224836). Further: nearly all actives have a fitted effect of over 45% in size. To be noted: HepG2-CYP2B6-hCAR viability, CellTiter-Fluor, 23 h, PK11195 added to every well; series mostly up to 92.4 µM. An excerpt:
U.S. Tox21 Program National Center for Advancing Translational Sciences [NCATS] NIH Chemical Genomics Center [NCGC] U.S. Environmental Protection Agency [EPA] National Institutes of Environmental Health Sciences [NIEHS] National Toxicology Program [NTP] U.S. Food and Drug Administration [FDA] Tox21 Assay Overview: The constitutive androstane receptor (CAR) is a nuclear receptor which regulates multiple drug metabolizing enzymes (DMEs) and transporters. Activating CAR will generally increase the transcription and subsequent translation of CYP2B6 and CYP3A4. These two DMEs represent about 50% of the drug metabolizing potential in the body. […] Recently, there have also been studies performed indicating CARs role in energy metabolism and cancer therapy. Therefore, inducing CARs activity could have a potential effect on diabetes and cancer. Identifying environmental toxins and compounds which modulate CAR, through the use of the Tox21 10K compound collection, will be an important step in determining the toxicity and potential therapeutic effects these factors will have on the human body. To differentiate true CAR agonists from cytotoxic substances, the assay is multiplexed with a cell viability assay.
Tox21 Assay Protocol Summary: A double-stable (hCAR and CYP2B6-2.2kb) transfected cell line, derived from human hepatoma (HepG2) cells, was utilized for the duration of the quantitative high-throughput screens. The HepG2-CYP2B6-hCAR cells were dispensed at 2500 cells/4 uL/well in 1536-well white solid bottom plates using a Multidrop Combi. After the assay plates were incubated at 37 C/5% CO2 for 4 hrs, 23 nL of compounds at 15 concentrations (from 5-48 columns) or positive control (from 1 to 4 columns) were transferred to the assay plates using a Pintool station. One uL of PK11195 (final concentration = 0.75 uM) was added, using a Flying Reagent Dispenser, inside each well. After a 23 hr incubation period at 37 C/5% CO2, 1 uL of CellTiter-Fluor reagent was added into each well of the assay plates using a Flying Reagent Dispenser. The fluorescence intensity in the plates was then measured using a ViewLux plate reader.
For orientation: Quantitative high-throughput screening tests each substance at several concentrations.
`O=C(O)c1cc(-c2ccc(F)cc2F)ccc1O`: the Potency entry is “inactive”.
Take `C#C[C@]1(OC(C)=O)CC[C@H]2[C@@H]3CCC4=C[C@@H](OC(C)=O)CC[C@@H]4[C@H]3CC[C@@]21C`: the Potency result was “inactive”.
The same measure, in the same setting: then `CCN(CC)c1ccc2c(-c3ccc(S(=O)(=O)O)cc3S(=O)(=O)[O-])c3ccc(=[N+](CC)CC)cc-3oc2c1`, with 31.6 µM (active).
Take `C[C@H]1NCc2cc(-c3ccc4c(=O)c(C(=O)O)cn(C5CC5)c4c3OC(F)F)ccc21`: the viability change, negative = cytotoxic is 8.47% [at 19 µM].
`COC(C)=O`: the Potency result was “inactive”.
On the same count and under the same terms, then `CCC(C)n1ncn(-c2ccc(N3CCN(c4ccc(OC[C@H]5CO[C@](Cn6cncn6)(c6ccc(Cl)cc6Cl)O5)cc4)CC3)cc2)c1=O` (stereo not given in full), with “inactive”; and `S=c1nccc[nH]1`, with “inactive”; and `Cc1c(C)c([N+](=O)[O-])c(C(C)(C)C)c([N+](=O)[O-])c1C`, with “inactive”.
In the case of `C#CC1(O)CC[C@H]2[C@@H]3CCC4=CCCC[C@@H]4[C@H]3CC[C@@]21C` (stereo not given in full), the Potency entry was “inactive”.
As for `O=C(O)[C@H](O)[C@@H](O)[C@H](O[C@@H]1O[C@H](CO)[C@H](O)[C@H](O)[C@H]1O)[C@H](O)CO`, the Potency result is “inactive”.
Turning to `c1ccc(SSc2ccccc2)cc1`, the Potency result was “inactive”.
Still for that read-out and setting: for `OC1CCCc2ccccc21` (stereo not given) the value was “inactive”.
Turning to `Cc1cc(C(C)(C)C)cc(C)c1CC1=NCCN1`, the Potency entry is “inactive”.
Same read-out and setting: then `CCCCC(CC)COC(=O)CCCCC(=O)OCc1ccccc1` (stereo not given), with “inactive”; and `CCc1ccc(Br)cc1`, with “inactive”; and `Cc1cc(-n2nc3ccc(Cl)cc3n2)c(O)c(C(C)(C)C)c1`, with “inactive”.
Take `CC1(C)CC(O)CC(C)(C)N1`: the Potency result is “inactive”.
With `CCCCCCCCCCOC(=O)c1ccccc1C(=O)OCCCCCCCC`, the Potency result is “inactive”.
As to `CCCCCCCCCCCC(=O)OCC(C)OC(=O)CCCCC(=O)O` (stereo not given), the Potency entry is “inactive”.
As for `O=[N+]([O-])c1cccc(C(F)(F)F)c1`, the Potency result is “inactive”.
Still for that read-out and setting: then `c1cnccn1`, with “inactive”; and `Cc1c(C)c2c(c(C)c1O)CC[C@@](C)(CCC[C@H](C)CCC[C@H](C)CCCC(C)C)O2`, with “inactive”; and `FC(F)(F)c1cccc(Cl)c1`, with “inactive”.
For the compound `Nc1nc(-c2ccccc2)cs1`, the Potency entry is “inactive”.
For the compound `O=c1c(O)c(-c2ccc(O)cc2O)oc2cc(O)cc(O)c12`, the Potency entry is “inactive”.
The same measure, in the same setting: for `O=C(O)CCN(C1(C(=O)NO)CCCC1)S(=O)(=O)c1ccc(Oc2ccc(F)cc2)cc1` the value was “inactive”; for `Nc1ccc(C(=O)O)c(O)c1`, “inactive”.
For `C[C@@H](O)[C@H](N)C(=O)O`, the viability change, negative = cytotoxic was -1.25% [at 19 µM].
Regarding `CCn1c2ccccc2c2cc([N+](=O)[O-])ccc21`, the Potency result was “inactive”.
On to `COc1ccc(NC(=O)CC(C)=O)cc1`, for which the Potency entry was “inactive”.
The same measure, in the same setting: then `CC(=O)Oc1cc2c(s1)CCN(C(C(=O)C1CC1)c1ccccc1F)C2` (stereo not given), with “inactive”.
The same measure, in the same setting: then `CCOC(=O)Cn1cccc1-c1nc(-c2ccc(OC)cc2)c(-c2ccc(OC)cc2)s1`, with “inactive”.
In the case of `CCCCCCCCCCCCCC[N+](C)(C)C`, the Potency was 23.5 µM (active).
Take `CC1(C)CCC[C@]2(C)[C@H]3CC(=O)O[C@]3(C)CC[C@@H]12`: the Potency entry is “inactive”.
For the compound `CCCC[P+](C)(CCCC)CCCC`, the Potency entry was “inactive”.
In the case of `CC(C)OC(=O)C(O)(CC(=O)O)CC(=O)O`, the Potency result is “inactive”.
For `CCN(CCN)c1cccc(C)c1`, the Potency result was “inactive”.
As for `COc1cc2nc(N3CCN(C(=O)c4ccco4)CC3)nc(N)c2cc1OC`, the viability change, negative = cytotoxic is -2.7% [at 19 µM].
With `NC(=O)c1cccc([N+](=O)[O-])c1`, the Potency result was “inactive”.
For `C/C=C/C=C/COC(=O)C(C)C`, the Potency result was “inactive”.
